Hits are enriched below; roughly 8.8% of the tested compounds scored in any of these assays.
KB-3-1 tox = KB-3-1 parental cell cytotoxicity. AID 1347075. actives 1.4% (n = 400,000). KB-3-1 viability, CellTiter-Glo ATP luminescence, 72 h. Potency, µM (top dose mostly 46.1 µM), actives largely listed as cytotoxic; note: nearly all actives have a fitted effect of over 60% in size
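72 h, 37 °C compound treatment of KB-3-1 parental cells; CellTiter-Glo added, 10 min, luminescence read. Data corrected against DMSO-only plates and normalized before curve fitting.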
HT1080 IDH1KD tx = kills HT-1080 cells with IDH1 knockdown. actives 2% (n = 360,000). HT-1080 IDH1 knockdown viability, ATP luminescence, 48 h. Potency, µM (top dose mostly 46.1 µM), usual class: cytotoxic
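In this qHTS, HT-1080 cells depleted of IDH1 are exposed for 48 h at 37 °C to compound titrations. Toxicity is scored from CellTiter-Glo luminescence, with DMSO as full viability and medium alone as none.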
HT1080-NT tox = kills 2HG-producing HT-1080-NT fibrosarcoma cells; HT-1080-NT fibrosarcoma viability, CellTiter-Glo ATP luminescence, 48 h; Potency, µM (titrated, usually from 46.1 µM), actives largely listed as cytotoxic; actives 1.6% (n = 360,000); AID 686970;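 note: NT is the 2HG producing partner of a matched IDH1 knockdown line; nearly all actives have a fitted effect of over 55% in size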
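HT-1080-NT; 750 cells/well; 5% FBS RPMI; 48 h compound, 37 degrees C; CellTiter-Glo luminescence; curve fitting and curve-class assignment.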
KB-V1 cytotox = KB-V1 MDR subline cytotoxicity. KB-V1 MDR cells viability, CellTiter-Glo, 72 h. Potency, µM (highest dose often 46.1 µM), most hits filed as cytotoxic. actives 3.4% (n = 400,000). AID 1347076; note: nearly all actives have a fitted effect of over 60% in size
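Compound-treated KB-V1 multidrug-resistant cells, 72 h, 37 degrees C; viability by CellTiter-Glo. Fitted qHTS curves give the values.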
IL1B secr inh = blocks inflammasome-driven IL-1 beta release; AID 743279; actives 4.7% (n = 360,000); activity change, % at 57.5 µM; THP-1 LPS/ATP IL-1B secretion, AlphaLISA, 16 h; hits give low values; in the data active = activity change below about -50%; inconclusive = mostly about -30% to -49%
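Secreted IL-1B measured by AlphaLISA bead assay after 16 h compound exposure of THP-1 cells; compounds (final up to 57.5 uM) added 1 h before LPS (250 ng/mL) and ATP (1.25 mM) stimulation; lower signal means less secretion.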
Large screens that a line does not name were inactive. Unless noted, calls come from the whole dose curve; as a rule, active = well fitted curve in the direction sought with a large enough effect; inconclusive = small, poorly fitted or top-dose-only effect, or another doubt; inactive = no such curve, though single readings can be large; an effect the other way counts as inactive or inconclusive.

O=C(/C=C/c1cccs1)N1CCC2(CC1)Oc1ccc(Cl)cc1C(=O)C21CC(c2ccccc2)=NO1 (configuration not stated)	none
COC(=O)c1cc(S(=O)(=O)C(C)C)c(S(C)=O)s1 (configuration not stated)	HT1080-NT tox inconclusive, IL1B secr inh -99.6
CC(=O)Nc1nonc1-c1nnc(SCc2ccccc2Cl)n1C	none (no result: HT1080 IDH1KD tx, HT1080-NT tox, IL1B secr inh)
CCOC(=O)CSc1nnc2c3ccccc3n(CC)c2n1	none
OC[C@@H]1CN(Cc2cccc(C(F)(F)F)c2)C[C@H](n2cnc3c(NCc4ccc(F)cc4)ncnc32)O1	KB-3-1 tox inconclusive, HT1080 IDH1KD tx 21µM, HT1080-NT tox inconclusive, KB-V1 cytotox inconclusive
CC1=Nc2cc(C(=O)NCC3CCCO3)ccc2Sc2ccc(Br)cc21 (configuration not stated)	KB-3-1 tox 11.6µM, HT1080 IDH1KD tx 16.4µM, HT1080-NT tox 10.3µM, KB-V1 cytotox 6.51µM
CCCN1C2CCCC1CC(NC(=S)NCCCOCC)C2 (configuration not stated)	KB-V1 cytotox 8.2µM
Nc1nc2ccccc2n1/N=C/c1ccc(-c2ccccc2)o1	KB-3-1 tox inconclusive, KB-V1 cytotox 20.6µM
C1CCC(c2nn3c(-c4n[nH]c5c4CCC5)nnc3s2)CC1	IL1B secr inh inconclusive
Cc1ccc(C(=O)NCC(=O)OCc2cc(=O)n3ccsc3n2)cc1	KB-V1 cytotox inconclusive (no result: HT1080 IDH1KD tx, HT1080-NT tox, IL1B secr inh)
O=C(CCc1ccccc1)NNC(=O)Nc1ccc(Cl)cc1	none
N#Cc1cc(C#N)c(N2CCN(c3cccc(Cl)n3)CC2)nc1N	HT1080 IDH1KD tx inconclusive, HT1080-NT tox inconclusive, KB-V1 cytotox 18.4µM
COc1ccccc1-c1cccc(-c2nc(C(=O)Nc3nccs3)cc3c2[C@@H](CCO)N(C(=O)CC2CC2)C3)c1	KB-V1 cytotox inconclusive, IL1B secr inh inconclusive
O=C(NC1CCN(Cc2ccccc2)CC1)c1cc(S(=O)(=O)Nc2ccc(F)cc2)ccc1Cl	KB-3-1 tox inconclusive, IL1B secr inh -68.5
CC1CN(C(=O)Nc2ccc(C(=O)NCCc3ccc(Cl)cc3)cc2)c2ccccc2S1 (configuration not stated)	none (no result: HT1080 IDH1KD tx, HT1080-NT tox, IL1B secr inh)
CCOC(=O)c1ccc(N2CCOCC2)c(NC(=O)c2c(-c3ccccc3)noc2C)c1	KB-3-1 tox 5.8µM, HT1080 IDH1KD tx 2.06µM, HT1080-NT tox 1.84µM, KB-V1 cytotox inconclusive
COc1ccc(N=C2NC(=O)/C(=C/c3ccco3)S2)cc1	IL1B secr inh -55.0
CCOc1ccc(-n2c(C)nc3cc(C(=O)NCc4ccc5c(c4)OCO5)ccc32)cc1	KB-3-1 tox inconclusive, KB-V1 cytotox 13µM
COc1cc2c(cc1[N+](=O)[O-])-c1ccc([N+](=O)[O-])cc1C2=NNC(N)=S	KB-V1 cytotox inconclusive
O=C(CSc1ncnc2ccccc12)Nc1cc(S(=O)(=O)N2CCCCC2)ccc1Cl	KB-V1 cytotox inconclusive
COc1ccc(/C=N/NC(=O)CCSc2nc3ccccc3s2)cc1	KB-3-1 tox inconclusive, HT1080 IDH1KD tx inconclusive, HT1080-NT tox inconclusive, IL1B secr inh inconclusive
Cc1ccc(NC(=O)CCCCCN2C(=O)[C@@H]3Cc4ccccc4CN3C2=O)c(C)c1	IL1B secr inh inconclusive
CCCn1cnc2c(sc3nc4c(cc32)CSC(C)(C)C4)c1=O	none
CC1(C)Cc2c(ccc3ccccc23)/C(=C/C(=O)N2CCCCC2)N1	HT1080 IDH1KD tx inconclusive, HT1080-NT tox inconclusive, IL1B secr inh -62
COC(=O)[C@]12CCCCC=C1N(Cc1ccccc1)C(=O)[C@H](CC(=O)N1CCC(c3ccccc3)CC1)C2	HT1080 IDH1KD tx inconclusive, HT1080-NT tox inconclusive, KB-V1 cytotox inconclusive
COc1ccc(OCC(O)CN(CC(O)COc2ccc(OC)cc2)c2cccc(O)c2)cc1 (configuration not stated)	HT1080 IDH1KD tx inconclusive, HT1080-NT tox inconclusive, IL1B secr inh -50.1
CCc1ccccc1NC(=O)CNC(=O)c1ccccc1OCc1c(C)noc1C	KB-3-1 tox inconclusive
Cc1[nH]c2ccc(C(=O)OC(C)C(=O)N(C)C3CCCCC3)cc2c1C (configuration not stated)	KB-3-1 tox inconclusive, IL1B secr inh -81
COc1cc(/C=N/NC(=O)c2cc(-c3cccn3C)n[nH]2)cc(OC)c1OC	KB-3-1 tox inconclusive, IL1B secr inh -85
Nc1[nH]n2c(=O)cc(-c3ccccc3)nc2c1N=Nc1ccccc1	KB-3-1 tox 8.2µM, HT1080 IDH1KD tx inconclusive, HT1080-NT tox inconclusive, KB-V1 cytotox inconclusive
COc1ccc(N2CS(=O)CC2=O)cc1 (configuration not stated)	none
CCOC(=O)/C=C1\SCC(=O)N1CC(=O)Nc1cccc(F)c1	none
CN(CC(=O)c1c(N)n(C)c(=O)n(C)c1=O)c1ccccc1	none
N#Cc1cccc(C=C(C(=O)c2ccccc2)c2ccccc2)c1	HT1080 IDH1KD tx inconclusive, HT1080-NT tox 26µM (no result: KB-3-1 tox, IL1B secr inh)

Screening data as filed in PubChem BioAssay.
